Source: PubChem BioAssay
Most compounds without a hit are left out; they make up all but 7% or so of the library.
PI5P4K alpha inh: blocks human PI5P4K alpha kinase activity | 330,000 tested, 1.2% active | max response, % | PI5P4Kalpha enzyme, ADP-Glo luminescence, 60 min; stronger effect = lower value | AID 652105 | P48426; active = max response of -50% or lower; inconclusive = between -30% and -50%; inactive = -30% or higher; also: value at the top dose of about 77 µM; % is scaled to controls: 0 for no effect and ±100 for the full control effect
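Compounds were pin-transferred onto PI5P4Kalpha and substrate in HEPES pH 7.4 buffer with EGTA, CHAPS and 5% DMSO. ATP (5 microM final) started the reaction, which ran 60 minutes at room temperature before ADP-Glo detection.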
HP1b binding inh: HP1-beta chromodomain-methylated histone interaction inhibition; P83916; AlphaScreen HP1-beta / biotin-H3K9me3 peptide binding; Potency, µM (series often up to 114 µM), for inactives: at the highest dose activity change, negative = inhibition, hits mostly inhibitors; 390,000 tested, 0.56% active; AID 540317; also: potency is read from the fitted curve at half-maximal effect; nearly all actives have a fitted effect of over 70% in size
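Compound inhibition of the preformed complex between 50 nM HP1-beta and 50 nM biotinylated H3K9me3 peptide was read by AlphaScreen. Buffer was PBS pH 7.4 with 0.01% Tween-20. Incubations ran 30 min at room temperature, with 10 ug/mL donor/acceptor beads.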
PLK1 PBD inh: blocks phosphopeptide binding to human PLK1 polo-box domain. Plk1 PBD binding of FITC phosphopeptide, fluorescence polarization. P53350. Potency, µM, inactives show max response, negative = inhibition, usual class: inhibitors. 360,000 tested, 2.8% active; also: potency is read from the fitted curve at half-maximal effect; series mostly up to about 57 µM; % is scaled to controls: 0 for no effect and ±100 for the full control effect; nearly all actives have a fitted effect of over 65% in size
KAT2A inh: GCN5L2 (KAT2A) acetyltransferase inhibition; 390,000 tested, 0.21% active; Potency, µM (doses to about 58.9 µM), for inactives: top-dose activity change, negative = inhibition, most hits filed as inhibitors; GCN5L2 HAT assay, ThioGlo1 CoA-SH fluorescence; also: potency is read from the fitted curve at half-maximal effect; % is scaled to controls: 0 for no effect and ±100 for the full control effect
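Titration-based screen in which CoA formation is detected via maleimide probe ThioGlo1 (50uM) turning fluorescent on thiol reaction; substrates H3(1-25) 75uM and acetyl-CoA 70uM, GCN5L2 20nM, 20 min incubation at room temperature.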
JMJD2A Tudor inh: JMJD2A Tudor domain (human) inhibition | O75164 | AlphaScreen JMJD2A-Tudor / H3K4me3 peptide binding | Potency, µM (series often up to 114 µM), for inactives: at the highest dose activity change, negative = inhibition, hits mostly inhibitors | 390,000 tested, 4.4% active; also: potency is read from the fitted curve at half-maximal effect; % is scaled to controls: 0 for no effect and ±100 for the full control effect; nearly all actives have a fitted effect of over 50% in size
BAZ2B block: inhibitors of human BAZ2B bromodomain; AlphaScreen BAZ2B-H3K14Ac peptide displacement; Potency, µM (highest dose often 114 µM), without a hit: top-dose activity change, negative = inhibition, most hits filed as inhibitors; 360,000 tested, 4.4% active; also: potency is read from the fitted curve at half-maximal effect; % is scaled to controls: 0 for no effect and ±100 for the full control effect; nearly all actives have a fitted effect of over 60% in size
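BAZ2B (50 nM) with biotin-H3(5-23)K14Ac peptide (50 nM) in PBS pH 7.4, 0.01% Tween-20, preformed 30 min, then compound 30 min at room temperature; top concentration 110uM. AlphaScreen streptavidin donor/nickel chelate acceptor beads (10 ug/mL final), 20 min dark, signal read.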
Starred values were filed as active, the others as inactive; ? = inconclusive; . = no result shown; ! = repeats disagree; [ ] = remark or other dose. Unless noted, calls follow the shape of the dose curve; as a rule, active = well fitted curve in the direction sought with a large enough effect; inconclusive = small, poorly fitted or top-dose-only effect, or another doubt; inactive = no such curve, though single readings can be large; an effect the other way counts as inactive or inconclusive.

SMILES	PI5P4K alpha inh	HP1b binding inh	PLK1 PBD inh	KAT2A inh	JMJD2A Tudor inh	BAZ2B block
Cc1[nH]c2ccccc2c1SCC(=O)NNC(=O)Nc1ccc(OC(F)(F)F)cc1	0	-6%	-3%	-8%	?	?
CCOC(=O)C1CCN(C(=O)Cn2c(-c3cccs3)cc3cc(Cl)ccc32)CC1	.	33%	.	-5%	-2%	1%
Cc1cc(NC(=O)COc2ccc3c(C)c(C)c(=O)oc3c2)no1	-4	.	5%	.	.	.
COc1ccc(C(=O)COC(=O)c2ccccc2O)c(OC)c1	-57*	28%	-9%	?	?	50µM*
O=C1C(C=NCc2ccccn2)=C(O)c2ccccc21	.	21%	-5%	-7%	-7%	89µM*
Cn1c(=S)c2[nH]c(SCc3cccnc3)nc2n(C)c1=O	0	1%	-30%	.	8.9µM*	.
S=c1[nH]nc(COc2ccc(Cl)cc2)n1C1CCCCC1	.	21%	-22%	-7%	-18%	15%
Cc1cn(C)c(CC(=O)N2CCN(c3cccc(C(F)(F)F)c3)CC2)c1C(=O)O	.	18%	.	0%	-18%	-2%
CCOC(=O)CN1NC2(CCC(C(C)(C)C)CC2)NC1=S (stereo not drawn)	-29	32%	-2%	-64%	40µM*	?
COc1ccc(-c2csc3nc(-c4cccnc4)nc(Cl)c23)cc1OC	-24	23%	27µM*	-9%	-21%	-3%
O=C(c1cccc(Cl)c1)n1nc(-c2cccnc2)nc1NCc1ccccc1	.	81%	.	-1%	2%	15%
O=c1nc(N/N=C/c2ccccn2)cn[nH]1	2	59%	5%	-7%	18µM*	2.5µM*
O=C(CN1CCOCC1)NNC(=O)c1ccc(Cl)cc1	-1	18%	-1%	-3%	-16%	.
COCCn1c(-c2ccccc2)c(C)n2c3c(=O)n(C)c(=O)n(C)c3nc12	.	23%	.	-6%	-25%	?
O=c1[nH]c2ccccc2cc1CN(CC1CCCO1)S(=O)(=O)c1ccccc1 (stereo not drawn)	4	-5%	-6%	-4%	-17%	2%
O=C(O)c1cnc2ccccc2n1	.	?	27µM*	-4%	20µM*	?
Cc1ccc(/C=C/C(=O)Nc2ccc([N+](=O)[O-])cc2)o1	.	14%	-13%	2%	-8%	50µM*
CCN(CC)CCCN=C1N[C@@H](c2cccc(C(F)(F)F)c2)C(C(=O)OC)=C(C)N1CC	9	25%	-1%	-7%	25µM*	.
O=C(CCN1CCCCC1)c1ccccc1	.	30%	15µM*	-4%	-11%	29%
CC1(C)CC(=O)C2=C(C1)N(c1ccccc1C#N)C(N)=C(C#N)C2c1cccs1 (stereo not drawn)	-7	-5%	-5%	-2%	?	56µM*
CCc1ccccc1N(CC)C(=O)c1cc2c(s1)-c1ccccc1OC2	.	149%	.	-4%	150%	131%
COc1ccc(NC(=O)CSc2cn(CCNC(=O)c3c(F)cccc3F)c3ccccc23)cc1	.	41%	.	2%	-8%	-4%
CC(=NNC(=S)N1CCCC1)c1ccccn1	-14	.	24µM*	.	.	.
Cc1nn(-c2ccc(F)cc2)c(-n2cccc2)c1C(=O)NCCc1ccc(Cl)cc1	.	59%	.	-10%	-5%	-1%
CCC1(C)Cc2c(sc(NC(=S)NC(=O)c3ccccc3)c2C#N)CO1 (stereo not drawn)	?	-14%	13µM*	-1%	-27%	-31%
SMILES	PI5P4K alpha inh	HP1b binding inh	PLK1 PBD inh	KAT2A inh	JMJD2A Tudor inh	BAZ2B block
CC1=CCC2C(=O)N(c3cccc(C(=O)Nc4ccccc4Cl)c3)C(=O)C2C1 (stereo not drawn)	0	22%	0%	-7%	-3%	-3%
CN1CCC(=NNC(=O)C(=O)Nc2cccc(Br)c2)CC1	-21	5%	12µM*	2%	22µM*	-27%
c1ccc(C(c2c[nH]c3ccccc23)c2c[nH]c3ccccc23)nc1	8	-28%	-1%	1%	79µM*	45µM*
COc1ccc(Cl)cc1N(C)C(=O)Cc1noc2ccc(C)cc12	.	-9%	.	-9%	-36%	-36%
O=C(CSc1ccc2nnc(-c3ccccn3)n2n1)Nc1nccs1	-1	53%	3%	-4%	32µM*	.
O=C(NCCc1ccccc1)c1ccc2c(c1)N(Cc1ccccc1)C(=O)CS2=O (stereo not drawn)	-15	55%	?	-2%	-16%	7%
Cc1ccccc1NC(=O)CN1C(=O)S/C(=C\c2cccn2-c2cccc(C(=O)O)c2)C1=O	-4	?	?	-4%	79µM*	56µM*
Cc1nc2c(C)cccc2cc1C(=O)N/N=C/c1ccc(C(=O)O)cc1	10	1%	30µM*	0%	-14%[11.4 µM]	?
CC(C)(C)c1ccc(/C=N/NC(=O)C[n+]2ccccc2)cc1	3	5%	1%	-18%	-16%	-25%
COc1ccc(-c2csc(NC(=O)CC(NC(C)=O)c3ccccc3)n2)cc1OC (stereo not drawn)	-2	26%	-14%	-7%	-21%	79µM*
C/C(=C\C=C(C#N)C#N)c1cc(C#N)c(N)o1	?	?	108%	-5%	?	25µM*
O=[N+]([O-])c1ccc(-c2ccc(S(=O)(=O)NCCN3CCCC3)cc2)cc1	6	-5%	-2%	0%	-24%	-25%
CCN(CC)CCN1c2ccccc2Sc2ccc3ccccc3c21	0	50%	-20%	0%	?	?
